Among the data in PubChem BioAssay (NCATS) are Potency and max response values, retold here.

Each structure is given as a SMILES string. Values joined by “and” are separate entries in the source; they are usually repeats but may differ in a detail not shown here. Identical values can stand only once. Records with an inconclusive call do not appear. Active and inactive are the calls of the source. Calls come from the whole dose curve; as a rule, active = well fitted curve in the direction sought with a large enough effect; inconclusive = small, poorly fitted or top-dose-only effect, or another doubt; inactive = no such curve, though single readings can be large or run the other way.
% is set by controls: 0 for no effect and ±100 for the full control effect; potency is the fitted concentration of half-maximal effect.

The nature of the assay: qHTS Assay for Identifying Gametocytocidal Compounds (AID 743244).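 For max response: actives lower the fluorescent signal which means gametocytes are killed.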 To be noted: P. falciparum 3D7 stage III-V gametocytes, alamarBlue, 72 h; max response: active compounds read low. From the text: Malaria cases and deaths have dropped 50% in 29 countries since 2000 due to the combined effects of long-lasting insecticidal bednets, indoor residual spraying, and artemisinin-based combination therapies (ACTs). This success has raised hopes for malaria eradication and consequently stimulated interest in developing new reagents that block gametocyte transmission such as novel and safe gametocytocidal drugs. However, previous drug development efforts have focused primarily on the asexual parasites that cause symptoms, but not malaria transmission. Consequently, patients can remain infectious for weeks after the clearance of asexual parasites and clinical symptoms. To be transmitted from person to person via a mosquito, the parasites must switch from asexual to sexual development and produce male and female gametocytes. Malaria gametocytes consist of five stages (I, II, III, IV and V). The late stage gametocytes (III, IV and V) are difficult to be cultured in vitro and the long lifespan of mature gametocytes allows them being transmitted from host to mosquitoes unless they are completely eliminated by gametocytocidal agents. To identify gametocytocidal compounds which are capable of killing late stage P. falciparum gametocytes, a high throughput gametocyte viability assay was employed. This assay uses oxidoreduction indicator, alamarBlue, as a general measure of metabolic activity of gametocytes. Within live cells, the nonfluorescent resazurin is reduced to resorufin, a bright red fluorescence dye. Fluorescence decreases upon treatment of gametocytocidal compounds. P. falciparum gametocyte (3D7 strain) was used in this study.
The 1536-well gametocycidal viability assay was based on the previous method of Tanaka et al. Stage III-V gametocytes were tested against three compound libraries, including 4265 compounds from NCGC pharmaceutical collection, 400 from Malaria Box library, and 550 from an internal collection of kinase inhibitors. Briefly, 2.5 ul/well incomplete medium was dispensed into each well of 1,536-well plates using the Multidrop Combi followed by 23 nl compound transferring using the NX-TR Pintool (WAKO Scientific Solutions, San Diego, CA). Then, 2.5 ul/well of gametocytes was dispensed with a seeding density of 20,000 cells/well using the Multidrop Combi. The assay plates were incubated for 72 h at 37C with 5% CO2. After addition of 5 ul/well of 2X AlamarBlue dye (Life Technologies, cat. no. DAL1100), the plates were incubated for 24 h at 37C with 5% CO2 and then were read in a fluorescence detection mode (Ex = 525 nm, Em = 598 nm) on a ViewLux plate reader (PerkinElmer).
For `COc1cccc(C(=O)CCN[C@@H](C)[C@H](O)c2ccccc2)c1`, the Potency is 31.6 µM (active).

On to `CC(C)C[C@H](CN)CC(=O)O`, for which the max response was 2.29% (inactive).

On to `C[C@H]1[C@@H]2Cc3ccc(O)cc3[C@@]1(C)CCN2C`, for which the max response was 2.87% (inactive).

Turning to `CC(=O)OCC1=C(C(=O)O)N2C(=O)[C@@H](N)[C@H]2SC1`, the max response was -3.04% (inactive).

Turning to `O=C1Nc2ccc(Cl)cc2C(c2ccccc2Cl)=NC1O` (stereo not given), the max response is 16.1% (inactive).

For the molecule `CN1C[C@H](C(=O)N[C@]2(C)O[C@@]3(O)[C@@H]4CCCN4C(=O)[C@H](Cc4ccccc4)N3C2=O)C=C2c3cccc4[nH]cc(c34)C[C@H]21`, the Potency was 8.91 µM (active).

With `CCCC(C)(COC(N)=O)COC(N)=O`, the max response was -2.61% (inactive).

With `C#C[C@]1(O)CC[C@H]2[C@@H]3CCC4=CC(=O)CC[C@]4(C)[C@H]3CC[C@@]21C`, the max response is 15.4% (inactive) and 2.46% (inactive).

As to `O=C1c2ccccc2C(=O)c2ccccc21`, the max response is -6.63% (inactive).

Consider `COC(=O)C(Cl)C(=O)OC`, for which the max response is -5.17% (inactive).

For `CN1CC[C@]23c4c5ccc(O)c4O[C@H]2[C@@H](O)CC[C@H]3[C@H]1C5`, the max response is 10.1% (inactive).

Turning to `CCOP(=S)(OCC)Oc1ccc2c(C)c(Cl)c(=O)oc2c1`, the max response was -0.845% (inactive).

For the molecule `CCCCCN(C)CCC(O)(P(=O)(O)O)P(=O)(O)O`, the max response was 17.4% (inactive) and 7.96% (inactive).

For the molecule `CCN[C@@H](C)Cc1ccccc1`, the max response was -4.1% (inactive).

As to `CC(=O)N1CCN(c2ccc(OC[C@H]3CO[C@](Cn4ccnc4)(c4ccc(Cl)cc4Cl)O3)cc2)CC1`, the max response was 0.452% (inactive).

`CCc1cc2c(s1)-n1c(C)nnc1CN=C2c1ccccc1Cl`: the max response was 2.24% (inactive).

As to `CC(=O)NC1CCSC1=O` (stereo not given), the max response was -2.2% (inactive) and 7.47% (inactive).

As for `CCCCC/C=C\C/C=C\C/C=C\C/C=C\CCCC(=O)NCC(=O)O`, the max response is -2.03% (inactive) and 7.82% (inactive).

As to `O=c1oc2ccccc2c(O)c1Cc1c(O)c2ccccc2oc1=O`, the max response was 2.96% (inactive).

Turning to `CN1C(=O)COc2c(C(=O)NC3CN4CCC3CC4)cc(Cl)cc21` (stereo not given), the max response was 4.3% (inactive).

As to `NC1=NC(=O)C(c2ccccc2)O1` (stereo not given), the max response was -7.8% (inactive).

Consider `COc1ccc2c(c1OC)C(=O)O[C@H]2[C@@H]1c2cc3c(cc2CCN1C)OCO3`, for which the max response is 10.8% (inactive) and 14.8% (inactive).

As for `CCN[C@@H](C)Cc1cccc(C(F)(F)F)c1`, the max response is 13.9% (inactive).

`c1ccc2c(c1)sc1ccccc12`: the max response is 5.76% (inactive).

`CN[C@@H](C)Cc1ccccc1`: the max response is 5.78% (inactive).

With `CNC(C)(C)Cc1ccccc1`, the max response is 20.1% (inactive).

As to `CC(C)c1cccc(C(C)C)c1O`, the max response is -8.91% (inactive) and 15.4% (inactive).

`O=C(Nc1ccc(Br)cc1)c1cc(Br)cc(Br)c1O`: the max response is 3.6% (inactive).

Regarding `C[N+]1(CCF)[C@@H]2CC[C@H]1CC(OC(=O)C(O)(c1ccccc1)c1ccccc1)C2` (stereo not given in full), the max response was 7.34% (inactive).

Consider `CC(C)=CC1C(C(=O)OCN2C(=O)C3=C(CCCC3)C2=O)C1(C)C` (stereo not given), for which the max response was 1.71% (inactive).

Regarding `Oc1ccc(Cl)cc1`, the max response was -8.53% (inactive).

Consider `C=CCC1([C@H](C)CCC)C(=O)NC(=O)NC1=O`, for which the max response was -4.95% (inactive).

Turning to `COC(=O)[C@@H](N)CCCN/C(N)=N/[N+](=O)[O-]`, the max response was -0.272% (inactive).

For `COc1ccc2c3c1O[C@H]1[C@H](O)CC[C@H]4[C@@H](C2)N(C)CC[C@@]341`, the max response is -0.489% (inactive).

For `CCC1(c2ccccc2)C(=O)N(COC)C(=O)N(COC)C1=O`, the max response is -2.08% (inactive).

Regarding `O=C1OC(c2ccc(O)c(S(=O)(=O)O)c2)(c2ccc(O)c(S(=O)(=O)O)c2)c2c(Br)c(Br)c(Br)c(Br)c21`, the max response is 21% (inactive).

Take `[N-]=[N+]=CC(=O)OC[C@H](N)C(=O)O`: the max response is -0.674% (inactive).

`O=C(O)CCCc1ccc(N(CCCl)CCCl)cc1`: the max response was -1.81% (inactive) and 3.48% (inactive).

With `C[C@]1(O)CC[C@H]2[C@@H]3CCC4=CC(=O)CC[C@]4(C)[C@@]3(F)[C@@H](O)C[C@@]21C`, the max response was 8.13% (inactive).

Regarding `COC(=O)C(c1ccccc1)C1CCCCN1` (stereo not given), the max response is -2.03% (inactive).
